This is a sample that favours compounds with a hit; in the whole collection about 5.4% have one here.
VACV Venus inh: vaccinia inhibition (Venus reporter). Vaccinia virus Venus reporter expression, fluorescence. Potency, µM (titrated, usually from 36.5 µM), for the others: at the highest dose activity change, negative = inhibition, most hits filed as inhibitors. 330,000 compounds, 0.46% hits. AID 720580; calls by dose curve; tested in A549 cells; further: nearly all actives have a fitted effect of over 30% in size
Vaccinia mCherry: inhibitors of vaccinia virus infection (mCherry reporter signal) | 310,000 compounds, 0.63% hits | AID 720579 | Vaccinia virus mCherry reporter infection, fluorescence | Potency, µM (series often up to 36.5 µM), without a hit: at the highest dose activity change, negative = inhibition, usual class: inhibitors; calls by dose curve; tested in A549 cells; further: nearly all actives have a fitted effect of over 35% in size
Lassa entry inh: inhibitors of Lassa virus binding or cell entry; Lassa virus pseudotype entry inhibition, cell reporter; Potency, µM (top dose mostly 37.9 µM), without a hit: top-dose activity change, negative = inhibition, usual class: inhibitors; 300,000 compounds, 1.2% hits; AID 540256; calls by dose curve; tested in HEK293 cells; further: nearly all actives have a fitted effect of over 50% in size
MARV entry inh: inhibitors of Marburg virus binding or cell entry. Marburg virus pseudotyped entry inhibition, cell reporter. Potency, µM (series often up to 37.8 µM), for inactives: at the top dose activity change, negative = inhibition, actives largely listed as inhibitors. 300,000 compounds, 1.8% hits. AID 540276; calls by dose curve; tested in HEK293 cells
Sm TGR inh: inhibitors of Schistosoma mansoni thioredoxin glutathione reductase; Q962Y6; purified TGR, DTNB reduction, TNB absorbance 405 nm; Potency, µM (doses to about 114 µM), for inactives: at the top dose activity change, negative = inhibition, actives largely listed as inhibitors; 360,000 compounds, 3% hits; active means well fitted inhibition curve with a large enough effect; inconclusive means small, poorly fitted or top-dose-only effect; inactive means no such curve, though single readings can be large or run the other way; further: nearly all actives have a fitted effect of over 60% in size
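TGR 20 nM + NADPH 100 uM (dispensed conc.), cpd preinc 15 min RT; start with NADPH (500 uM addition) then DTNB (15 mM addition). Kinetic TNB absorbance, 405 nm filter. Four-parameter Hill fit across titration.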
FMDV inh: antivirals against foot and mouth disease virus; FMDV antiviral cell-based qHTS; Potency, µM (highest dose often 57.9 µM), for the others: at the top dose activity change, negative = inhibition, hits mostly inhibitors; 410,000 compounds, 1.2% hits; calls by dose curve; tested in HEK293T cells; further: read-out not given here; nearly all actives have a fitted effect of over 45% in size
Starred values were filed as active, the others as inactive; [ ] = another dose, or the depositor's remark. On the % scale 0 is the no-effect control and ±100 the full control effect; potency means the concentration at half of the fitted maximal effect.

Results for Cc1cc(NC(=O)CSc2nnc(-c3ccco3)n2C)no1 ?
Sm TGR inh: -28%; FMDV inh: -13%

How did CCOc1ccc(CCNc2ncnc3onc(-c4ccc(Cl)cc4)c23)cc1OCC do in these assays?
VACV Venus inh: -9%; Vaccinia mCherry: -10%; Lassa entry inh: inconclusive; MARV entry inh: 7.9µM*; Sm TGR inh: -2%; FMDV inh: inconclusive

Results for CCOc1ccc(C(=O)OCC(=O)NCc2ccco2)cc1OCC ?
VACV Venus inh: -6%; Lassa entry inh: 13%; MARV entry inh: 0%; Sm TGR inh: 45µM*; FMDV inh: -9%

Results for COc1cc2c(cc1NC(=O)COc1ccc(Br)c(C)c1)oc1ccccc12 ?
VACV Venus inh: -13%; Vaccinia mCherry: -13%; Lassa entry inh: inconclusive; MARV entry inh: 5%[46.1 µM]; Sm TGR inh: 2%; FMDV inh: -4%

How did Cc1cccc(N2C(=O)NC(=O)/C(=C\c3cnc(-c4ccccc4)nc3)C2=O)c1 do in these assays?
VACV Venus inh: -1%; Vaccinia mCherry: inactive; Lassa entry inh: 18%; MARV entry inh: inconclusive; Sm TGR inh: 5µM*; FMDV inh: -12%

Results for COC(=O)c1c(-c2cccc3ccccc23)csc1NC(=O)Cc1ccc(OC)c(OC)c1 ?
VACV Venus inh: inconclusive; Lassa entry inh: 11µM*; MARV entry inh: inconclusive; Sm TGR inh: 0%; FMDV inh: inconclusive

Results for Cn1nc(-c2ccc(C(=O)Nc3ccc(OC(F)(F)F)cc3)cc2)c2ccccc2c1=O ?
VACV Venus inh: inconclusive; Vaccinia mCherry: inconclusive; Lassa entry inh: -2%[46.1 µM]; Sm TGR inh: 7%; FMDV inh: 14µM*

What do the screens show for `O=C(/C=C\c1ccc(O)cc1)c1ccc(O)cc1O`?
MARV entry inh: 10µM*

What do the screens show for `Cc1cc(C2=NNC(=NC3CC3)SC2)c(C)n1Cc1ccco1`?
VACV Venus inh: -19%; Vaccinia mCherry: -9%; Lassa entry inh: inconclusive; MARV entry inh: inconclusive; Sm TGR inh: -9%; FMDV inh: 3.2µM*

Results for CCCCOCCCNc1ncnc2c1[nH]c1ccccc12 ?
Lassa entry inh: inconclusive; MARV entry inh: 5.2µM*; Sm TGR inh: 1%; FMDV inh: 11µM*

How did Cc1ccccc1-c1nc(CS(=O)(=O)CC(=O)NCCCN2CCCC2=O)c(C)o1 do in these assays?
VACV Venus inh: -5%; Vaccinia mCherry: -2%; Lassa entry inh: -1%; MARV entry inh: -19%; Sm TGR inh: 20µM*; FMDV inh: -16%

What do the screens show for `CCCc1nc2ccccc2n2c(-c3ccccc3)c3c(=O)n(C)c(=O)n(C)c3c12`?
VACV Venus inh: -10%; Vaccinia mCherry: -18%; Lassa entry inh: -28%[46.1 µM]; Sm TGR inh: 6%; FMDV inh: inconclusive

Results for COc1cc(/C=N/N=C2/NC(=O)C(Cc3ccc(F)cc3)S2)ccc1O (stereo not drawn) ?
VACV Venus inh: -23%; Vaccinia mCherry: inconclusive; Lassa entry inh: inconclusive; MARV entry inh: inconclusive; Sm TGR inh: 3%; FMDV inh: 3%

What do the screens show for `COc1ccccc1N1CCN(C(=O)CSc2ccccc2)CC1`?
VACV Venus inh: -22%; Lassa entry inh: -3%; MARV entry inh: -5%; Sm TGR inh: -5%; FMDV inh: -7%

Results for COc1ccc(NS(=O)(=O)c2ccc(OC)c(N(C)S(=O)(=O)c3ccc(Cl)cc3)c2)cc1 ?
VACV Venus inh: inconclusive; Vaccinia mCherry: inconclusive; Lassa entry inh: inconclusive; MARV entry inh: inconclusive; Sm TGR inh: 0%

How did COc1ccc(C=C2C(=O)N(C)C(=O)N(C)C2=O)cc1CSc1ccccn1 do in these assays?
VACV Venus inh: -16%; Lassa entry inh: -7%; MARV entry inh: 21%; Sm TGR inh: inconclusive; FMDV inh: inconclusive

What do the screens show for `Cc1ccc(S(=O)(=O)N[C@@H]2COC(=O)[C@@H](C)COC(=O)CC=C[C@H]2C)cc1`?
MARV entry inh: 7%[14.2 µM]

Results for O=C1CC(Sc2ccc(Cl)cc2)C(=O)N1Cc1ccncc1 (stereo not drawn) ?
Sm TGR inh: 7.1µM*; FMDV inh: -22%

What do the screens show for `CC(C)c1ccccc1-n1c(SCC(=O)N2CCc3ccccc3C2)nc2ccccc2c1=O`?
Lassa entry inh: inconclusive; MARV entry inh: inconclusive; Sm TGR inh: -11%; FMDV inh: inconclusive

Source: PubChem BioAssay
